This note sets out measurements from the supplement of paper PMC6411743.

Compound in this assay: Nc1nc2c(ncn2[C@@H]2O[C@H](COP(=O)(O)OP(=O)(O)OP(=O)(O)O)[C@@H](O)[C@H]2O)c(=O)[nH]1 [guanosine triphosphate]
Nature of the assay: NP40-soluble protein abundance relative to vehicle (solubility fold change) (ratio); higher = more soluble protein in presence of GTP. In short, it runs like this:
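In three independent experiments, Jurkat crude lysate made by Dounce homogenisation was treated for 10 min at room temperature and then 3 min at 37 °C with eight concentrations ranging from 0.1 to 10 mM. It was then solubilised with 0.8% NP40 plus benzonase for 60 min at 4 °C and ultracentrifuged. The supernatant was TMT-labelled for LC-MS/MS, and each value is the fold change against the detergent-processed vehicle for the same replicate, using vsn-normalised intensities.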

± gives the standard deviation of the averaged measurements. About 5,400 targets were measured; listed, in parts, are those with the largest changes and a random draw of the rest.

UniProt Q9NPD3, sequence (Q9NPD3 whole entry): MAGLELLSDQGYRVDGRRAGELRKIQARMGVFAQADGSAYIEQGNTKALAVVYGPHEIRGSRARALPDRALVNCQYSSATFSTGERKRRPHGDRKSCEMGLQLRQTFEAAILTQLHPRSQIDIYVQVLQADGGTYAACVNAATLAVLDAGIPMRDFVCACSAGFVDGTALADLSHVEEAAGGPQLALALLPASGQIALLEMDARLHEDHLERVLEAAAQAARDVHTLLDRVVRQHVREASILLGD
UniProt Q9UGP8, sequence (Q9UGP8 whole entry): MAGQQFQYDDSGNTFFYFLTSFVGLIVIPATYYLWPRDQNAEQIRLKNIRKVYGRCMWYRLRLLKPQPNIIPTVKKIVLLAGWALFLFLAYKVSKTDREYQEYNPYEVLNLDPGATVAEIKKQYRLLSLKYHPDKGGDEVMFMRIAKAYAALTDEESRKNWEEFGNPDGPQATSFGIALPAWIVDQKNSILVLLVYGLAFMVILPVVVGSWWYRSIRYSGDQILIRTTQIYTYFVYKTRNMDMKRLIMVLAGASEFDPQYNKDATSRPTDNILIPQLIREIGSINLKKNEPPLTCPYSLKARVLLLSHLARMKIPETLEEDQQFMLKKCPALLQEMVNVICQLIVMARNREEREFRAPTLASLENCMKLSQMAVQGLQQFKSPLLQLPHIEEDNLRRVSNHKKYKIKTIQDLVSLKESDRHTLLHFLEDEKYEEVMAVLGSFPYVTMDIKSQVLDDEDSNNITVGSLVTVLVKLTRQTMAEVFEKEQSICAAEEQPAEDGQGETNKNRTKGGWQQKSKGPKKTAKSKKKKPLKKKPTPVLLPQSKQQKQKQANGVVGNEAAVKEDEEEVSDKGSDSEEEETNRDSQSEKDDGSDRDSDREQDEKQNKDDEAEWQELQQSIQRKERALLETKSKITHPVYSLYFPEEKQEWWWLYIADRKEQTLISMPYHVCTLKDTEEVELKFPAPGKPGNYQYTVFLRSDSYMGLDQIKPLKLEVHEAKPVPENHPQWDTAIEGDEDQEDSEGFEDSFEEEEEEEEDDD
UniProt Q9Y512, sequence (Q9Y512 whole entry): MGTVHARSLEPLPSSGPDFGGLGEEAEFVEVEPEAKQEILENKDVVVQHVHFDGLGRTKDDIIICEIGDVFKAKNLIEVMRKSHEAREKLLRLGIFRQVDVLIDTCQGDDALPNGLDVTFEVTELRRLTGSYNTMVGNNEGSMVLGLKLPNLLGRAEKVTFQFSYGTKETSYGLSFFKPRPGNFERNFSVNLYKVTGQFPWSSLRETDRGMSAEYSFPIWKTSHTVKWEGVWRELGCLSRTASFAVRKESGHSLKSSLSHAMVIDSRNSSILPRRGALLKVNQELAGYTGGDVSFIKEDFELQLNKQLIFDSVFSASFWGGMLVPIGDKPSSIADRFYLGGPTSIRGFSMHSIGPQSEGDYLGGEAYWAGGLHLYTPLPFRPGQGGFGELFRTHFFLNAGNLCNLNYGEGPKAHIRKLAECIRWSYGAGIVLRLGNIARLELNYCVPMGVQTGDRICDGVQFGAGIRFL
UniProt Q96L91, sequence (Q96L91 whole entry): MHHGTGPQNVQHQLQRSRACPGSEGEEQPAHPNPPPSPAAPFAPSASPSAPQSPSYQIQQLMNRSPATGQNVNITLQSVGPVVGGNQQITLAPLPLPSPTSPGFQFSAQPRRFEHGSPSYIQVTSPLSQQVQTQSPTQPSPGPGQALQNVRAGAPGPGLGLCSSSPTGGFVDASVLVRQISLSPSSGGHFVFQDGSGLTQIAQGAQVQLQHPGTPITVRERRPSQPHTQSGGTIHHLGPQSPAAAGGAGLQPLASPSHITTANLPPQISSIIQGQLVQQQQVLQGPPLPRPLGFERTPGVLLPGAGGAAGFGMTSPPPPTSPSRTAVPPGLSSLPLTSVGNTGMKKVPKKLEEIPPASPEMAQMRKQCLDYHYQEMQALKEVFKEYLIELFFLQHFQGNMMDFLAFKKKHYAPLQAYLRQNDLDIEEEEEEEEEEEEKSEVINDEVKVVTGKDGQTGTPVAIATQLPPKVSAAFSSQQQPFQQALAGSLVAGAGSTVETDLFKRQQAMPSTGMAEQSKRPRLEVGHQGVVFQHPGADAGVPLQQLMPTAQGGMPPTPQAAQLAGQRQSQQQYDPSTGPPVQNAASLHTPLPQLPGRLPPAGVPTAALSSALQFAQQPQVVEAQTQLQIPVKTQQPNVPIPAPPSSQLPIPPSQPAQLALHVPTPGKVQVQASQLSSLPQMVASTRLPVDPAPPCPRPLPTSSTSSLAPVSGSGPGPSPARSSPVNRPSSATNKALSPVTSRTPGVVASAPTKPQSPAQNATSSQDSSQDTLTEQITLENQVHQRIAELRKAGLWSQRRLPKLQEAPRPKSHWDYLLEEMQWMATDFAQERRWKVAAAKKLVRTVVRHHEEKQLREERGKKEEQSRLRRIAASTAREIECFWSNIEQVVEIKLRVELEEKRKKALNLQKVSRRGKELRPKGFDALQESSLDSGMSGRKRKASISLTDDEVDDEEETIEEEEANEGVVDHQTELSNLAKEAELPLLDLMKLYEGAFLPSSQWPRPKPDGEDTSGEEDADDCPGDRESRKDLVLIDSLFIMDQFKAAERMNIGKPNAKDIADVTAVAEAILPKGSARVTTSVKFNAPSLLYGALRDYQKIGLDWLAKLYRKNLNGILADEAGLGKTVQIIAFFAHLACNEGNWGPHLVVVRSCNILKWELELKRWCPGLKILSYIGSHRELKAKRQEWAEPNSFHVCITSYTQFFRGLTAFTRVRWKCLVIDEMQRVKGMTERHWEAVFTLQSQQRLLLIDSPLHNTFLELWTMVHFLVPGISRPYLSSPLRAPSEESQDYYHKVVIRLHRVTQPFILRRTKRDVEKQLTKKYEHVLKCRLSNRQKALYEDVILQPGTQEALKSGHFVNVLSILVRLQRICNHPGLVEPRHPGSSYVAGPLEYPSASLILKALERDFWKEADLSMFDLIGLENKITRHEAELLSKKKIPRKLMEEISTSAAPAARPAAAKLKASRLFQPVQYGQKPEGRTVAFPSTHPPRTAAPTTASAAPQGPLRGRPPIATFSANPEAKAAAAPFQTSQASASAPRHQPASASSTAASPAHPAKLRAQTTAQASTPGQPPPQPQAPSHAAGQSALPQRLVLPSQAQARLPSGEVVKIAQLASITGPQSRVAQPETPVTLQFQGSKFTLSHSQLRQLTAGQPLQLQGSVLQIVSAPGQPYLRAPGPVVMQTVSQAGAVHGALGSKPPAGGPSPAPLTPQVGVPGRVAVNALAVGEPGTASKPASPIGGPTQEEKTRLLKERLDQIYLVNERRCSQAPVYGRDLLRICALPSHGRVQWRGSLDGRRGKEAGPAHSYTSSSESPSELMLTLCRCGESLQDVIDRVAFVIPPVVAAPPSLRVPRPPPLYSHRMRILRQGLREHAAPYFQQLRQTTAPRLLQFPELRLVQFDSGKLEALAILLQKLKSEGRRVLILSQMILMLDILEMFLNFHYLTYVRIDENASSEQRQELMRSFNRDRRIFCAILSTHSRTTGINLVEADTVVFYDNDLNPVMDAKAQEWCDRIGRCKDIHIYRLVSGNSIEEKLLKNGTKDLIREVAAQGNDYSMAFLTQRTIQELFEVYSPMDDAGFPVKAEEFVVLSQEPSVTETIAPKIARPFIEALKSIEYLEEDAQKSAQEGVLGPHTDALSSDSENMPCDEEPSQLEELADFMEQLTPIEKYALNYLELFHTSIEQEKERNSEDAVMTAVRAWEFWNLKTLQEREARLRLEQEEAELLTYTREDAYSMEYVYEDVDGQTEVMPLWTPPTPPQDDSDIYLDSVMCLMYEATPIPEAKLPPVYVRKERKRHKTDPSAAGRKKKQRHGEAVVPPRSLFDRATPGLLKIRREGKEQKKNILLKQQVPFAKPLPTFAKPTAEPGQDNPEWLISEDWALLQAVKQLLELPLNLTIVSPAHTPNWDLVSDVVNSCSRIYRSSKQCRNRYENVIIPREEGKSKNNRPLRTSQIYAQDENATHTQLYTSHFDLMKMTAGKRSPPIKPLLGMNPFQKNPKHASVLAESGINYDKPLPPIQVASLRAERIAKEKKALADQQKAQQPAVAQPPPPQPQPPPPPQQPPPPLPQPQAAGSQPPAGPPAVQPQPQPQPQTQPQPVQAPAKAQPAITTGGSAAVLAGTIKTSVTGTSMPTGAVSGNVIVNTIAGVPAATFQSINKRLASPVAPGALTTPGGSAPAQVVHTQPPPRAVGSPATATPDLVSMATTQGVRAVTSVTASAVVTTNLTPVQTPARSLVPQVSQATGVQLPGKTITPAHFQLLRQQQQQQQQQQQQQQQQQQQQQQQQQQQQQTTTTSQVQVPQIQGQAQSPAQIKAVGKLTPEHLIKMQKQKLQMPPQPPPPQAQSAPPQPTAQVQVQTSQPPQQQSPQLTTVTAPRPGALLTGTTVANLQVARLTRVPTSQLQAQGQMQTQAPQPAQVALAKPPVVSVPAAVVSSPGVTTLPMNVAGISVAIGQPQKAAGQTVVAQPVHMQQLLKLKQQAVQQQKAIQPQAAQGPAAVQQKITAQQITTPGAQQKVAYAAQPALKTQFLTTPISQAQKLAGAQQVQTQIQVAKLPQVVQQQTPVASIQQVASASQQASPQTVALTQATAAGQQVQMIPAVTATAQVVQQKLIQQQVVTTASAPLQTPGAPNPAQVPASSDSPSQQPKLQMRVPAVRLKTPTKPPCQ
UniProt Q9Y6A4, sequence (Q9Y6A4 whole entry): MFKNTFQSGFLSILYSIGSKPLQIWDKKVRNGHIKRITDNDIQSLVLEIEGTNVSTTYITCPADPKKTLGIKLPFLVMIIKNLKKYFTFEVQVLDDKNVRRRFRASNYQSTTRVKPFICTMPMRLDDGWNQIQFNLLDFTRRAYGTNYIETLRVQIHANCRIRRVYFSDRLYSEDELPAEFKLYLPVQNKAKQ
UniProt Q9UL25, sequence (Q9UL25 whole entry): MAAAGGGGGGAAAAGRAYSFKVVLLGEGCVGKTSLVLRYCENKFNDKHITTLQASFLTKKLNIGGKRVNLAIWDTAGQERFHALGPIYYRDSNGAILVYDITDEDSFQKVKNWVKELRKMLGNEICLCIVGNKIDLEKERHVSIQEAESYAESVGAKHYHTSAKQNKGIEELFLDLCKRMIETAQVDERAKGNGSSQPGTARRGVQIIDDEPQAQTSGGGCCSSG

Turning to UniProt Q9Y3L3|Q9Y3L3-2, the NP40-soluble protein abundance reads like this: (concentration: 0.1mM) 0.998 ± 0.025; (concentration: 0.5mM) 1 ± 0.045; (concentration: 1mM) 0.994 ± 0.018; (concentration: 2mM) 0.988 ± 0.099; (concentration: 4mM) 0.981 ± 0.04; (concentration: 6mM) 0.991 ± 0.052. Besides, the NP40-soluble protein abundance stood at 0.958 ± 0.019 (concentration: 8mM) and 1.01 ± 0.034 (concentration: 10mM).

With SMARCD1 (UniProt Q96GM5), the NP40-soluble protein abundance runs as follows: (concentration: 0.1mM) 1.06 ± 0.036; (concentration: 0.5mM) 1.11 ± 0.065; (concentration: 1mM) 1.09 ± 0.089; (concentration: 2mM) 1.18 ± 0.16; (concentration: 4mM) 1.18 ± 0.17; (concentration: 6mM) 1.18 ± 0.19. Moreover, the NP40-soluble protein abundance worked out at 1.15 ± 0.18 (concentration: 8mM) and 1.16 ± 0.17 (concentration: 10mM).

Regarding “UniProt Q96L91|Q96L91-2|Q96L91-3|Q96L91-5”, the NP40-soluble protein abundance (concentration: 0.1mM) was 1.03 ± 0.021; the NP40-soluble protein abundance (concentration: 0.5mM) was 1.06 ± 0.04; the NP40-soluble protein abundance (concentration: 1mM) was 1.12 ± 0.03; the NP40-soluble protein abundance (concentration: 2mM) was determined as 1.18 ± 0.061; the NP40-soluble protein abundance (concentration: 4mM) worked out at 1.24 ± 0.13; the NP40-soluble protein abundance (concentration: 6mM) came out at 1.26 ± 0.14. Besides, the NP40-soluble protein abundance by setting is: (concentration: 8mM) 1.32 ± 0.22; (concentration: 10mM) 1.34 ± 0.23.

STUB1 (UniProt Q9UNE7): the NP40-soluble protein abundance (concentration: 0.1mM) came out at 0.948 ± 0.056; the NP40-soluble protein abundance (concentration: 0.5mM) turned out to be 0.8985 ± 0.0031; the NP40-soluble protein abundance (concentration: 1mM) is 1.02 ± 0.1; the NP40-soluble protein abundance (concentration: 2mM) is 1.03 ± 0.027; the NP40-soluble protein abundance (concentration: 4mM) was 1.01 ± 0.078; the NP40-soluble protein abundance (concentration: 6mM) was 1.01 ± 0.012. Moreover, the NP40-soluble protein abundance is, setting by setting: (concentration: 8mM) 1.01 ± 0.049; (concentration: 10mM) 1.03 ± 0.081.

Take WDR3 (UniProt Q9UNX4): the NP40-soluble protein abundance is 1.12 ± 0.08 (concentration: 0.1mM); 1.15 ± 0.098 (concentration: 0.5mM); 1.13 ± 0.061 (concentration: 1mM); 1.42 ± 0.13 (concentration: 2mM); 1.81 ± 0.16 (concentration: 4mM); 1.98 ± 0.2 (concentration: 6mM). Also, the NP40-soluble protein abundance is, setting by setting: (concentration: 8mM) 2.04 ± 0.12; (concentration: 10mM) 1.974 ± 0.012.

As for ZHX3 (UniProt Q9H4I2), the NP40-soluble protein abundance reads like this: (concentration: 0.1mM) 0.975 ± 0.062; (concentration: 0.5mM) 0.94 ± 0.043; (concentration: 1mM) 0.994 ± 0.1; (concentration: 2mM) 1.01 ± 0.099; (concentration: 4mM) 0.967 ± 0.039; (concentration: 6mM) 1.01 ± 0.079. Besides, the NP40-soluble protein abundance is 1.05 ± 0.07 (concentration: 8mM) and 1.05 ± 0.11 (concentration: 10mM).

As to UniProt Q9UMX0|Q9UMX0-2, the NP40-soluble protein abundance by setting is: (concentration: 0.1mM) 0.999 ± 0.07; (concentration: 0.5mM) 0.998 ± 0.015; (concentration: 1mM) 1.09 ± 0.11; (concentration: 2mM) 1.02 ± 0.032; (concentration: 4mM) 1.012 ± 0.0015; (concentration: 6mM) 0.994 ± 0.039. The NP40-soluble protein abundance (concentration: 8mM) came out at 1.02 ± 0.053 and the NP40-soluble protein abundance (concentration: 10mM) was 1.01 ± 0.039.

Turning to RAB21 (UniProt Q9UL25), the NP40-soluble protein abundance (concentration: 0.1mM) was determined as 0.998 ± 0.058; the NP40-soluble protein abundance (concentration: 0.5mM) amounted to 0.967 ± 0.036; the NP40-soluble protein abundance (concentration: 1mM) came out at 0.87 ± 0.016; the NP40-soluble protein abundance (concentration: 2mM) is 0.862 ± 0.011; the NP40-soluble protein abundance (concentration: 4mM) amounted to 0.837 ± 0.029; the NP40-soluble protein abundance (concentration: 6mM) is 0.84 ± 0.039. The NP40-soluble protein abundance is 0.812 ± 0.048 (concentration: 8mM) and 0.813 ± 0.093 (concentration: 10mM).

For EXOSC4 (UniProt Q9NPD3), the NP40-soluble protein abundance turned out to be 1.07 ± 0.061 (concentration: 0.1mM); 0.988 ± 0.057 (concentration: 0.5mM); 0.996 ± 0.015 (concentration: 1mM); 0.994 ± 0.11 (concentration: 2mM); 1.12 ± 0.023 (concentration: 4mM); 1.12 ± 0.095 (concentration: 6mM). Moreover, the NP40-soluble protein abundance (concentration: 8mM) was 1.11 ± 0.089 and the NP40-soluble protein abundance (concentration: 10mM) worked out at 1.16 ± 0.054.

For the target “UniProt Q9NS23|Q9NS23-2|Q9NS23-3|Q9NS23-4|Q9NS23-5”, the NP40-soluble protein abundance by setting is: (concentration: 0.1mM) 0.978 ± 0.032; (concentration: 0.5mM) 1.03 ± 0.098; (concentration: 1mM) 1.04 ± 0.051; (concentration: 2mM) 1.04 ± 0.058; (concentration: 4mM) 1.05 ± 0.09; (concentration: 6mM) 1.01 ± 0.022. Further, the NP40-soluble protein abundance was 0.971 ± 0.056 (concentration: 8mM) and 0.968 ± 0.11 (concentration: 10mM).

On to UniProt Q9Y6A4, for which the NP40-soluble protein abundance (concentration: 0.1mM) turned out to be 1.09 ± 0.027; the NP40-soluble protein abundance (concentration: 0.5mM) is 1.04 ± 0.076; the NP40-soluble protein abundance (concentration: 1mM) is 0.962 ± 0.024; the NP40-soluble protein abundance (concentration: 2mM) turned out to be 0.968 ± 0.1; the NP40-soluble protein abundance (concentration: 4mM) is 1.01 ± 0.05; the NP40-soluble protein abundance (concentration: 6mM) stood at 0.964 ± 0.087. Besides, the NP40-soluble protein abundance reads like this: (concentration: 8mM) 1.01 ± 0.05; (concentration: 10mM) 0.957 ± 0.11.

As for SAMM50 (UniProt Q9Y512), the NP40-soluble protein abundance (concentration: 0.1mM) was 1.13 ± 0.15; the NP40-soluble protein abundance (concentration: 0.5mM) is 1.18 ± 0.19; the NP40-soluble protein abundance (concentration: 1mM) amounted to 0.999 ± 0.1; the NP40-soluble protein abundance (concentration: 2mM) is 1.13 ± 0.29; the NP40-soluble protein abundance (concentration: 4mM) amounted to 1.11 ± 0.19; the NP40-soluble protein abundance (concentration: 6mM) came to 1.1 ± 0.22. The NP40-soluble protein abundance reads like this: (concentration: 8mM) 0.985 ± 0.098; (concentration: 10mM) 0.949 ± 0.17.

As for SEC63 (UniProt Q9UGP8), the NP40-soluble protein abundance runs as follows: (concentration: 0.1mM) 0.964 ± 0.023; (concentration: 0.5mM) 0.977 ± 0.022; (concentration: 1mM) 0.935 ± 0.045; (concentration: 2mM) 0.926 ± 0.036; (concentration: 4mM) 0.913 ± 0.073; (concentration: 6mM) 0.927 ± 0.026. The NP40-soluble protein abundance is, setting by setting: (concentration: 8mM) 0.93 ± 0.022; (concentration: 10mM) 0.897 ± 0.03.

UniProt Q96LT9|Q96LT9-2: the NP40-soluble protein abundance runs as follows: (concentration: 0.1mM) 1.26 ± 0.038; (concentration: 0.5mM) 1.16 ± 0.16; (concentration: 1mM) 1.42 ± 0.12; (concentration: 2mM) 1.49 ± 0.3; (concentration: 4mM) 1.61 ± 0.28; (concentration: 6mM) 1.6 ± 0.35. Also, the NP40-soluble protein abundance came out at 1.72 ± 0.51 (concentration: 8mM) and 1.8 ± 0.54 (concentration: 10mM).

For the target UTP18 (UniProt Q9Y5J1), the NP40-soluble protein abundance by setting is: (concentration: 0.1mM) 1.06 ± 0.091; (concentration: 0.5mM) 1.16 ± 0.12; (concentration: 1mM) 1.13 ± 0.091; (concentration: 2mM) 1.24 ± 0.091; (concentration: 4mM) 1.37 ± 0.11; (concentration: 6mM) 1.3 ± 0.044. For the same target, the NP40-soluble protein abundance by setting is: (concentration: 8mM) 1.37 ± 0.17; (concentration: 10mM) 1.57 ± 0.17.
